Our source for the median seed-adjusted z-score values is PubChem BioAssay AID1347426 (Functional Genomics Laboratory (NCATS/FGL), 2020).

The whole screen tested about 31,000 sequences, of which about 1,400 (4.5%) were called active. Shown is part of a subset that was picked to be rich in actives. Values without a mark were called inactive.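 Rule for the calls: active = median seed-adjusted z-score above 1 or below -1; inactive = the rest.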

The assay in a line: Novel Modifiers of Survival Motor Neuron (SMN) Protein: Gene Identification via Genome-wide siRNA Screen.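 Note: luminescence tracks full-length SMN protein made from the SMN2 reporter.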 Conditions: HEK293T SMN2-luciferase reporter, siRNA knockdown, 72 h; actives lie on both sides. The gist of the method:
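Steps: spot 1 pmol siRNA, add Lipofectamine RNAiMax in serum-free DMEM, seed HEK293T SMN2–luciferase reporter cells; incubate 72 h at 37 °C; add ONE-Glo; normalize luminescence to control siRNA, log10, MAD. Candidates: |MAD| > 1.0.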
On the technique in general: A reporter such as luciferase makes a cellular process visible.
CUAUAAGUCUAGUAGCAAATT against WNK2: the median seed-adjusted z-score was 0.212.
GGAUAAUGAUCGCGAGGAATT against ALS2: the median seed-adjusted z-score is 0.
Under GGUUGAAAAGGAGUGCAAATT against CACYBP stands -0.33; under GCAGGACCCAUUACGGCUATT against DPEP1, -0.886; under CGCAUACUCUCGCCCUGUATT against ZNHIT2, -0.339.
Take GGAGGAAGGUCUCAACGUATT against TCFL5: the median seed-adjusted z-score was 1.52 (active).
Under GCUCGGUCUGGUGAACUAATT against KLF3 stands 0.628; under CAGAGACCCUUGAUAAACUTT against PIK3AP1, 0.0678.
Under GCUUCACCAGGGACGUGAATT against CD1D stands -0.579; under GAAAGAGCCUGUUACCUAUTT against ACTR1A, 1.28 (active).
Next, GCCGGAAACAAAUACGUGATT against ZNF677: -0.441; CCCAUUUCGGACUCCAAAATT against IRX3: -0.285; ACAGAUCCAUUUUUAGGGATT against PKIG: 0.0916.
With GAAGCUGUGAGAUAGAGAATT against LCN8, the median seed-adjusted z-score is 0.112.
Take AGAUCAAGGUGUACGAGAUTT against KIF26A: the median seed-adjusted z-score is -0.428.
With AGUGUCUACUGUGAGAAUATT against TRAF4, the median seed-adjusted z-score is -1.16 (active).
As to AGGGCUUCUUGAAUCUCUATT against GSTO2, the median seed-adjusted z-score is 0.142.
Under UGGAGUAAAUGAUAAGAUATT against TRIM45 stands -0.0974; under GACUCUGAGUAUAAAGUGATT against BARHL1, 0.397.
Next, UAAAAUCUAGGGAUCCAAUTT against POLR2K: -3.72 (active).
For the sequence GAACUAGCACGCAUCAAGATT against PPM1G, the median seed-adjusted z-score is 0.073.
GUACCUCGUAAAUCACGAATT against NFAT5: the median seed-adjusted z-score was 0.106.
Next, GCAAGGAAGAAAUUUGUGATT against ERCC1: -0.566.
In the case of CCUCAAGCCUGUAGAAGAATT against SMNDC1, the median seed-adjusted z-score is -1.54 (active).
Under CUUUGGAACAAAUACCGAATT against NXN stands 0.175; under GGAUGUUGAUGAAGGCAAATT against LDHAL6A, -0.15.
As to UCCACUGCCCAAUAAAUAUTT against PYDC1, the median seed-adjusted z-score was -1.44 (active).
Next, AGGCCGUGCUCUUCACCUATT against FAAH: 0.373.
For the sequence CCACCUCUACCAAACAUUUTT against IL2RG, the median seed-adjusted z-score was -0.155.
For the sequence GCAUUGAAACGAAUGGGAATT against UBA5, the median seed-adjusted z-score was -0.105.
For the sequence GAAUUGGACAUUUCGGAUATT against NEK10, the median seed-adjusted z-score was -0.0464.
Next, GAAGCAUGAUGGACAGGAUTT against ISOC1: 0.104.
Under GGUGUAAUAAUGUCCUUUATT against SNRPF stands -2.66 (active); under GGAAAGUUUUUAAGGCGAATT against UHRF2, -0.0941; under CAAGUGUCUAUGUAACGAATT against FBN2, 0.373.
In the case of GGUAGUCUAUCACUUCGAATT against TRIM37, the median seed-adjusted z-score was -0.108.
Next, CCUCGAGACUAUACGGUUATT against MED26: -1.86 (active); CACCCGCGCUCAUGAGAAATT against KLC2: 0.0706; GGACAGUCUUCUGUAUGCATT against RBM39: -1.82 (active).
Under AGCGCAUGAUUGACAGUGATT against CACNG1 stands -0.452; under GCAGAAUUCUGACGAUGAUTT against LEO1, 1.2 (active); under CAGAUGCGGUUUAAACAGATT against TBC1D9B, -0.906.
Consider GGACUUUGAGGAAACGGAATT against BRD8, for which the median seed-adjusted z-score was -0.133.
Under CUGCUCACCCUUUACAUCATT against KIF12 stands 0.0971.
Under GCCCUAAAGGAGAAAGUCATT against MAT2A stands -1.9 (active).
With GGCUCUUCAUGGACCUUCATT against GPR173, the median seed-adjusted z-score is -0.147.
Under CACUCGAAAUUUUGAAGCATT against CHD4 stands 0.625; under GUCUAAUGCACUUAGCUAATT against HEL308, 0.229.
Under GCUACAACUGGAUAAGGAATT against FTSJ1 stands 0.0774.
As for CAUCAGCUUCCGCAACUUUTT against LRP3, the median seed-adjusted z-score is -1.05 (active).
Under CAGCUGAUGCGGACCAAGATT against RASSF4 stands 0.29.
With CAUGUCACCUGCAAAAUUATT against THEM2, the median seed-adjusted z-score was 0.449.
Consider GCGGAGAUCAGAUUAGUCATT against NCL, for which the median seed-adjusted z-score was 1.33 (active).
For the sequence GACUCUAUGCUGAUAAUGATT against ADIPOQ, the median seed-adjusted z-score is 0.557.
Under GGUUGUAGAGUUGAAAGUUTT against UBE2O stands 0.125; under CGAUGUCAGCAUUUCCGUUTT against EPRS, -0.391.
Regarding UAAACUCGUUAGUCAAUUATT against SLC7A9, the median seed-adjusted z-score is 0.194.
Turning to CCCUUAAUCUACAAUAUCATT against PHTF1, the median seed-adjusted z-score was 0.0129.
Next, GCAAAACAGCGGCAGAACATT against ATP8B2: -0.268.
Next, GGAUGAUGAGUACUCUGAATT against COL7A1: 1.08 (active); CCUACACGGUCCUUCGUAATT against HEPHL1: 0.0681.
Regarding GCUCCAACCUCGAAGUAGATT against ACVR2B, the median seed-adjusted z-score is 0.824.
Under ACAUAGUAAAGACUUUCUATT against PIGA stands -0.0514; under CAGUGACUAUGAGAGUGUATT against SCARB2, -0.244; under GGAGAACCAGUGGAAUUCATT against LIN28B, 0.407.
Next, CGAUGUCAGUAGGAACCUUTT against PSMC1: -2.23 (active).
With GCAAGCGAGUCAACACCAATT against DRD2, the median seed-adjusted z-score was -0.0273.
Under GAAGCUCUCUUGACUAUGATT against FKBP3 stands -0.102; under GUCUGUCGCUACUACAAUATT against SLCO2B1, 0.289.
Under GGACUUUGGUGUGAAUGAATT against ANXA1 stands -0.114; under UGUUGACACUUUUAUCCAATT against ANAPC11, -0.581; under GAGGCAGUCUUAAAAUGGATT against RAB32, -0.112.
Next, CUAUCGACAUCAAGAGUUUTT against PSPC1: 0.0612.
Take GGAUACUUCAGGACUAGAATT against PNN: the median seed-adjusted z-score was 1.29 (active).
Next, GCAUAUUCCAAACUAGUGATT against STARD6: 0.0605; GGUUCUGAAAUGUUCGUCATT against ZDHHC22: 0.00446.
Under CGGUAUCACCGUUGAUGAATT against ARID1A stands -1.14 (active); under GCCCUGAACAAGUUGCUCATT against TRPV6, -0.511.
Next, GAAUUUUGAUGUCAUACGATT against DTNB: -0.142; GAACUUUAUUGCAAAGUUUTT against CSRP3: 0.15.
As to CAUCAACUAUAUCACAGUATT against ATP13A5, the median seed-adjusted z-score was 0.241.
Next, CCAGGUCCAUGGAAAGAAATT against NEIL2: -0.256; CAGCUGCUAUCAGAACGGATT against APBA2: 1.66 (active).
Under AGGAGAUCGUCGUCACUGATT against NNMT stands -0.095; under GAAUUCAGAUGCGAGUAAATT against RFX6, 0.119; under GAGAAGUCGAGGCUCUUUATT against WNT6, 0.027.
Next, GGAUAGAAUAUGUAACGGUTT against SUPT6H: -2.54 (active); CAAGUUCUAUCACUCCUUUTT against IRX2: -0.409.
Consider GGAGUUCGCAAAAUCGUCATT against NRK, for which the median seed-adjusted z-score is 0.0687.
Next, GCUUCUCGGCUGUCCAUGATT against CLCNKB: 0.428; CGAAAGAGGCAAAUAUGAATT against CBX3: -0.893.
Under CCACUUCAAGAAAACUUCATT against ZSCAN22 stands 0.277; under CCAGGCUAUUUGUACCGAUTT against CCR6, 0.103; under GGAUCGAACCCAUGGAUCATT against ROCK2, -0.149.
On to GGUUGAAGCUUACUCCGGATT against DHX9, for which the median seed-adjusted z-score is -0.687.
Next, GCUAUUUGGUUAUCCUUAUTT against ATP6V0A1: 0.103; CAAUGUCCGGAAGCAGUUUTT against ACAD8: 1.06 (active); GGGUUUAACUGGGAACUCUTT against GALNT8: -0.283.
In the case of AGAGCAUUCACAAACUGAATT against RBM8A, the median seed-adjusted z-score was 0.
Turning to GGAUAUCAAUUAUUACGCUTT against LIFR, the median seed-adjusted z-score was 0.031.
Consider GAGUUAAGGAGGUAGAUGATT against SNX5, for which the median seed-adjusted z-score was -0.141.
As for CACCUGUUCGUGUCCUUCATT against SCTR, the median seed-adjusted z-score is -0.352.
Under CAAGAUCCAGGACACCAAATT against MAP4K1 stands 0.
Under GCCUAUAGGAUUGAACCAATT against DDHD2 stands 0.447; under GCUGGUACCCGUCAACAAATT against ABCC10, -1.56 (active).
For GAACUUAUAAGUGCAGCAATT against ZNF547, the median seed-adjusted z-score was 0.099.
Consider GGAGCAUACAGAACGGACATT against SIPA1L3, for which the median seed-adjusted z-score is 0.
Next, GGCACUCCAUGCUCACUGUTT against AGPAT1: -1.38 (active).
